# An excerpt weighted towards active compounds, which were near 1.4% of everything screened.
# NS1 inh – blocks influenza NS1 protein function. AID 2326. 0.4% of 270,000 active. Potency, µM (series often up to 46.1 µM); calls by dose curve; further: actives are rising curves; nearly all actives have a fitted effect of over 50% in size
#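 Recovery from NS1-induced slow growth read by OD600 in budding yeast switched to galactose assay medium (pH 6.0, -URA) at 1:100 dilution. Compound 23 nl per well; the matching strain lacking NS1 serves as control.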
# AmpC inh detg – AmpC beta-lactamase inhibition with detergent present; AmpC hydrolysis of nitrocefin, absorbance 480 nm, 0.01% Triton; Potency, µM (doses to about 114 µM), actives largely listed as inhibitors; 0.041% of 370,000 active; further: nearly all actives have a fitted effect of over 25% in size
# Target sequence (P00811 whole entry, looked up): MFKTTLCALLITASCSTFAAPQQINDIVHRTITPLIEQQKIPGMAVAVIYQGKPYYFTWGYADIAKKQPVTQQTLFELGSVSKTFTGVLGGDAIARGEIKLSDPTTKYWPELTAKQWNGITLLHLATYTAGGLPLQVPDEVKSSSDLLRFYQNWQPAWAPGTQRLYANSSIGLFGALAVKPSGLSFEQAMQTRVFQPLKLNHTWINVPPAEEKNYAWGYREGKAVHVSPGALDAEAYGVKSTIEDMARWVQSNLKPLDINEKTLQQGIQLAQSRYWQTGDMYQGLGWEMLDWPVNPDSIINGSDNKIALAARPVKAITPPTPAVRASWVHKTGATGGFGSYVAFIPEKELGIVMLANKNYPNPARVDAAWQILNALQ
#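 20 mM phosphate pH 7.0 + 0.01% (detergent screen) or 0.0001% Triton X-100; 5.3 nM AmpC reagent; cpd preinc 15 min RT; nitrocefin (800 uM stock) to start; A480 q20 s × 4 min; Activity was normalised to no-enzyme and no-compound control wells.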
# AmpC inh no detg – inhibitors of E. coli AmpC beta-lactamase without detergent. P00811. AmpC nitrocefin hydrolysis, absorbance 480 nm, 0.0001% Triton. Potency, µM (top dose mostly 57.1 µM), actives largely listed as inhibitors. 0.52% of 330,000 active; further: nearly all actives have a fitted effect of over 20% in size
#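 AmpC (5.3 nM in the dispensed reagent) in 20 mM phosphate pH 7.0 with 0.01% (detergent screen) or 0.0001% Triton X-100 was preincubated with compounds for 15 min at room temperature. Nitrocefin was then added from an 800 uM solution, and hydrolysis was followed at 480 nm.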
# SARS PLpro yeast – inhibitors of SARS-CoV papain-like protease in yeast; Potency, µM (titrated, usually from 32.9 µM), actives largely listed as activators; S. cerevisiae expressing SARS-CoV PLpro, growth rescue; 0.19% of 330,000 active; calls by dose curve; further: nearly all actives have a fitted effect of over 55% in size
# FBPA Giardia inh – Giardia lamblia aldolase inhibition | A8B2U2 | purified Giardia FBPA | Potency, µM (doses to about 59.6 µM), most hits filed as inhibitors | 0.71% of 290,000 active | AID 2451; further: nearly all actives have a fitted effect of over 55% in size
#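 40 nM FBPA preincubated 10 min at RT with compound (up to 57.5 uM final), then substrate plus GAPDH/TPI/NAD/arsenate coupling and diaphorase/resazurin added. Fluorescence read after 20 min at RT, 525/598 nm.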
# Flu NS1 inh – influenza NS1 function inhibition validation. shares compounds with NS1 inh. influenza NS1 function cell assay, 15-point titration. activity change, negative = inhibition, % at 32.9 µM. 1,400 tested, under 10 active; calls by dose curve
# Flu PR8 replic – influenza virus titer reduction, NS1 project; shares compounds with NS1 inh; MDCK infected influenza A/PR/8/34, virus titer TCID50; hits give low values; virus titer (log TCID50), log10 TCID50 at 5 µM; 30% of 95 active; AID 504647; call rule not given here
# Hits are given with their value; – = inactive; ? = inconclusive; · = no result shown. Unless noted, the call rests on the fitted dose curve; in most records, active means well fitted curve in the direction sought with a large enough effect; inconclusive means small, poorly fitted or top-dose-only effect, or another doubt; inactive means no such curve, though single readings can be large; an effect the other way counts as inactive or inconclusive.
SMILES,NS1 inh,AmpC inh detg,AmpC inh no detg,SARS PLpro yeast,FBPA Giardia inh,Flu NS1 inh,others
O=C(c1ccccc1)c1ccc(C(=O)N2CCOCC2)cc1,–,–,–,–,–,·,
O=C(C1CCCN(S(=O)(=O)c2cccc3nonc23)C1)N1CCN(c2ccccc2Cl)CC1 (stereo not given),?,–,–,–,–,·,
O=C(C1CCCN(S(=O)(=O)c2cccc3nonc23)C1)N1CCC(Cc2ccccc2)CC1 (stereo not given),10µM,–,·,·,–,–,
O=C1CS(=O)(=O)N(Cc2cccc(F)c2)c2ccc(Br)cc21,·,–,–,–,·,·,
CCSc1ccc(-c2nn(-c3ccccc3)cc2/C=C(/C#N)C(=O)NC)cc1,–,?,–,–,–,·,
CC(=O)Nc1sc(N/N=C/c2ccc(C)cc2)nc1-c1ccc(C)cc1,–,–,–,–,–,·,
Cc1ccc(F)c([C@H]2[C@H]3C=CC[C@@H](C)[C@@H]3C(=O)N2Cc2ccccc2)c1,?,–,–,–,–,?,Flu PR8 replic=–
O=c1cc(O)c2sc(Nc3ccc(Cl)c(F)c3)nc2[nH]1,–,–,–,–,–,·,
Cc1ccsc1/C=C(\C(=O)c1ccc(OC(C)C)cc1)c1nc2ccccc2o1,14µM,–,–,–,–,–,
CCOC(=O)C1CCN(C(=O)CSc2ccccc2)CC1,11µM,–,–,–,–,–,
COc1ccc2nc(C(F)(F)C(F)(F)F)c(C#N)c(N)c2c1,7.9µM,–,–,–,–,–,
Cc1occc1-c1nnc(SCC(=O)c2c(N)n(Cc3ccccc3)c(=O)n(C)c2=O)n1C,10µM,–,–,–,–,–,
Cc1ccc(NC(=S)NC2CCSc3ccccc32)cc1 (stereo not given),1.41µM,–,–,–,–,–,
Cc1ccc(C(=O)CSc2nc(O)cc(=O)[nH]2)cc1C,7.9µM,?,–,–,–,?,
CN(N=O)c1cc(O)ccc1O,18µM,·,·,·,–,?,
CC(C)(C)NC(=O)C(c1ccc(O)cc1)N(Cc1ccccc1)C(=O)CCC(=O)Nc1nccs1 (stereo not given),–,?,–,–,–,·,
COc1ccccc1/C=N/NC(=O)c1[nH]c(C)c(C(=O)N/N=C/c2ccccc2OC)c1C,?,–,–,–,–,?,
O=C(NCCCN1CCOCC1)C1CCN(S(=O)(=O)c2c(Cl)cccc2Cl)CC1,–,?,–,–,–,·,
COc1ccc2c(c1)C(c1ccccc1)=NNC(c1ccco1)=N2,?,–,–,–,–,–,
CCC(CC)c1nnc(NC(=O)c2cccc(S(=O)(=O)N3CCc4ccccc43)c2)s1,8.9µM,?,–,–,·,–,
CCN1CCN(CCNC(=O)c2ccc(CS(=O)(=O)c3c(Cl)cccc3Cl)o2)CC1,?,–,–,–,–,–,
O=S(=O)(c1ccccc1)c1cccc(S(=O)(=O)N2CCCCC2)c1,2µM,–,–,–,–,–,
COc1cc(OC)c2c(N)c(C#N)c(C(F)(F)C(F)(F)F)nc2c1,–,–,–,–,–,·,
CCCOC(=O)c1cccc(NC(=O)c2cccnc2)c1,–,?,–,–,–,·,
CCC1Oc2ccc(C)cc2N(CC(=O)NCCCN2CCCCC2C)C1=O (stereo not given),?,–,–,–,–,–,
SMILES,NS1 inh,AmpC inh detg,AmpC inh no detg,SARS PLpro yeast,FBPA Giardia inh,Flu NS1 inh,others
Cc1ccc(NCC(=O)c2ccc(C)cc2)cc1,–,–,–,–,–,·,
O=C(COc1ccc(F)cc1Cl)Nc1cc(S(=O)(=O)N2CCOCC2)ccc1N1CCCCC1,3.55µM,–,–,–,–,–,
CC[C@@H](C)[C@H]1O[C@]2(CC[C@@H]1C)C[C@@H]1C[C@@H](C/C=C(\C)[C@@H](O[C@H]3C[C@H](OC)[C@@H](O[C@H]4C[C@H](OC)[C@@H](O)[C@H](C)O4)[C@H](C)O3)[C@@H](C)/C=C/C=C3\CO[C@@H]4[C@H](O)C(C)=C[C@@H](C(=O)O1)[C@]34O)O2,7.1µM,·,·,·,–,–,
Oc1ccc(-n2nnnc2SCc2ccccc2Br)cc1,–,–,–,–,–,·,
S=C(NCCc1ccccc1)N/N=C/C1CCCCC1,·,–,–,–,–,·,
CC(OC(=O)CNS(=O)(=O)c1ccc2ccccc2c1)C(=O)N(C)c1ccccc1 (stereo not given),–,–,–,·,–,·,
CC(=O)c1c(C)[nH]c(C(=O)OCC(=O)Nc2ccccc2Cl)c1C,–,–,–,–,–,·,
Cc1nc2ccc(S(=O)(=O)Nc3cccc(-c4nc5cccnc5s4)c3)cc2s1,11µM,–,–,–,–,–,
O=C(N/N=C/c1ccccc1)c1ccc(CN2C(=O)c3cccc4cccc2c34)cc1,–,–,?,–,–,·,
Cc1nc2c(c(=O)n1CCC1=CCCCC1)c1nc3ccccc3nc1n2/N=C/c1ccco1,10µM,–,–,–,–,–,
Cc1cc(C)c2c(=O)cc(C(=O)Nc3ccccc3Cl)oc2c1,·,–,·,·,·,·,
Cc1ccc(NC(=O)CSc2nc(O)cc(=O)n2C)cc1,11.2µM,?,–,–,–,?,
CC(C)C[C@H](N)c1nnc(SCc2ccc(Cl)cc2Cl)o1,·,–,·,·,·,·,
COc1cccc(C(=O)Nc2ncc3c(n2)CC(c2ccc(OC)cc2OC)CC3=O)c1 (stereo not given),10µM,–,–,–,–,–,
CCCOc1ccc(C(=O)N2CCN(c3ccc(N)cc3Cl)CC2)cc1,11µM,–,–,–,–,–,
CCOC(=O)c1cc(-c2ccccc2)n(CC(=O)Nc2cc(OC)cc(OC)c2)c1C,–,–,?,–,–,·,
C=CCN(c1ccccc1)S(=O)(=O)c1cccc(C(=O)Nc2ccncc2)c1,·,–,–,–,·,·,
CC(C)NC(=O)Cn1c(=O)nc(-c2ccccc2F)c2cc(Cl)ccc21,·,–,·,·,·,·,
Cc1cccc(C(=O)CC(=O)c2cc(Cl)ccc2O)c1,–,–,–,–,–,·,
O=C(O/N=C\c1ccc(N2CCCCC2)c([N+](=O)[O-])c1)c1cccc(Cl)c1,–,–,–,–,–,·,
COC(=O)c1ccc(C(NC(=O)OCc2ccccc2)/C(=C/[C@@H](C)C(=O)NCC2CC2)c2cccnc2)cc1 (stereo not given in full),·,·,·,·,–,·,
CC(C)(C)C(=O)Nc1ccc(C(=O)Nc2cccc(Oc3ccc(C(=O)O)c(C(=O)O)c3)c2)cc1,11µM,–,–,–,–,–,
CN(C)c1ccc(/C=N/NC(=O)c2ccc(CN3C(=O)c4cccc5cccc3c45)cc2)cc1,4.5µM,–,–,–,–,–,
